High-throughput results (PubChem BioAssay)
Compounds with a hit are over-represented: about 2.2% of the library has one in this group of screens.
Mito fusion yeast: inhibitors of mitochondrial division or activators of mitochondrial fusion; S. cerevisiae fusion-defective mutant growth rescue, CellTiterGlo 48 h; Potency, µM (top dose mostly 46.1 µM), for inactives: top-dose growth rescue (activation), usual class: activators; 0.23% of 320,000 active; AID 485298; also: % of control where 0% means no effect; nearly all actives have a fitted effect of over 45% in size
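Compounds are tested for their ability to restore growth of mitochondrial fusion-defective yeast strains at non-permissive 37C in YPEG medium over 48 hours. Viability is quantified by luciferase luminescence.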
aSyn yeast inh: alpha-synuclein toxicity inhibition in yeast. Yeast expressing alpha-synuclein, growth rescue, BacTiter-Glo, 24 h. Potency, µM (doses to about 46.1 µM), inactives show top-dose growth rescue (activation), hits mostly activators. 0.14% of 370,000 active. AID 652106; also: % of control where 0% means no effect; nearly all actives have a fitted effect of over 65% in size
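Rescue of yeast growth: cells expressing toxic alpha-synuclein, induced in galactose at OD600 0.02, incubated with compound 24 h at 30 C. ATP luminescence quantified growth; inhibitors of toxicity appear as activators.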
FUS suppressor: suppressors of FUS proteinopathy in yeast; Potency, µM (top dose mostly 76.6 µM), most hits filed as activators; S. cerevisiae FUS-expressing, growth rescue, OD600, 24 h; 0.24% of 390,000 active;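 also: plate controls were DMSO vehicle for no effect and reference control for full effect; nearly all actives have a fitted effect of over 55% in size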
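Absorbance at 600 nm, taken 24hr after compound addition, measured rescue of FUS-yeast growth at 30C. Induction used 2% galactose with seeding at OD 0.005. Controls: CP55940 from 92uM final, DMSO only.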
TDP43 rescue: inhibitors of TDP-43 toxicity in yeast. TDP-43 expressing yeast growth rescue, BacTiter-Glo, 24 h. Potency, µM (highest dose often 46.1 µM), without a hit: at the highest dose growth rescue (activation), hits mostly activators. 1.8% of 410,000 active. AID 652104; also: % of control where 0% means no effect; nearly all actives have a fitted effect of over 50% in size
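Cell-based yeast growth screen: TDP-43 expression induced in galactose, inoculum OD600=0.02 after raffinose pregrowth to mid-log. Read-out BacTiter-Glo luminescence at 24 hr, 30 deg C; inhibition of toxicity seen as signal increase.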
Abeta yeast res: restores growth of yeast expressing A-beta42 peptide | yeast expressing A-beta42, growth rescue, OD600, 48 h; response scale: 0% DMSO, 100% iron-clioquinol control | Potency, µM (top dose mostly 46.1 µM), usual class: activators | 0.063% of 410,000 active; also: nearly all actives have a fitted effect of over 55% in size
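Yeast growth medium received pinned compounds, then yeast cells expressing toxic A-beta were added; plates incubated at 30 C for 48 hr. Growth read as absorbance at 600 nm, normalized to DMSO and equimolar FeCl3 plus clioquinol controls.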
Active calls of the source: *; i = inactive; ? = inconclusive; / = no result shown; ! = a repeat was not active; [ ] = dose if it differs, or a comment. Calls follow the shape of the dose curve; as a rule, active = well fitted curve in the direction sought with a large enough effect; inconclusive = small, poorly fitted or top-dose-only effect, or another doubt; inactive = no such curve, though single readings can be large; an effect the other way counts as inactive or inconclusive. Potency is read from the fitted curve at half-maximal effect.

SMILES	Mito fusion yeast	aSyn yeast inh	FUS suppressor	TDP43 rescue	Abeta yeast res
CC(=O)NC(c1ccc(Cl)cc1Cl)c1ccc2cccnc2c1O (stereo not drawn)	5%	?	i	32µM*	?
Cn1cccc1C(=O)Nc1nc(-c2ccccn2)cs1	-9%	?	?	14µM*	?
N/C(=N\OC(=O)C1CCCCC1)c1cccc(Br)c1	-1%	-36%	i	-45%	i
OC(c1cccc(Cl)c1)c1nc(-c2ccccc2)cs1 (stereo not drawn)	/	?	i	14µM*	i
COC(=O)c1ccc2nc(-c3ccc(C)cc3)c(Cc3cccc(Cl)c3)n2c1	/	4%	i	22µM*	i
Cc1cccc(C)c1NC(=O)CN(C)S(=O)(=O)c1ccc2[nH]c3c(c2c1)CCCC3	/	/	i	-6%	i
CCC1C(=O)C(C)(C)C(=O)OC1c1ccc([N+](=O)[O-])cc1 (stereo not drawn)	3%	1%	i	5%	i
CCOC(=O)c1ccc(N2C(=O)Cc3cc(OCC)c(OCC)cc3C2c2ccccc2)cc1 (stereo not drawn)	/	/	?	19%	i
CCOC(=O)c1cnc(-n2nc(C)cc2C)[nH]c1=O	0%	22µM*	i	?	?
Cc1cccc(C)c1Nc1nnc(SCC(=O)c2ccc(Br)s2)s1	18µM*	?	/	25%	?
Cc1cc2ncn(-c3nnnn3-c3ccccc3)c2cc1C	6%	1%	i	18µM*	i
Cc1cn(C(=O)c2ccccc2)c(=S)n1-c1ccc(Br)cc1	16µM*	4%	i	?	i
COc1cccc(Cn2nc(SC)c(S(=O)(=O)c3ccccc3)c2N(C(C)=O)C(C)=O)c1	/	/	i	20µM*	i
COc1ccc(N2C(=O)N3[C@H](c4ccc(Cl)cc4)[C@@H]4C(=O)N(C5CCCCC5)C(=O)[C@@H]4[C@]3(C)C2=O)cc1	5%	-1%	28µM*	10%	i
CC(C)COC(=O)NCCOC(=O)Nc1cccc(Cl)c1	6%	4%	i	25µM*	i
N#Cc1ccc(Nc2nc(-c3ccccc3)cs2)cc1	/	0%	i	3.2µM*	i
COc1ccc(NS(=O)(=O)c2ccc(SC)cc2)cc1	20%	-10%	10µM*	12%	i
COc1ccc(Cl)cc1CC1(C)C(=O)Nc2c(Cl)cccc21 (stereo not drawn)	/	4%	i	28µM*	i
COc1ccc(-c2c3c(cc(C)[n+]2[O-])oc2ccc(OC)cc23)cc1	12%	12%	/	?	i
COC(=O)c1cc2c(C)nn(C)c2s1	5.6µM*	-2%	i	-5%	i
COC(=O)C[C@H]1CC[C@@H]2[C@H](COc3ccc(NC(=O)C(C)C)cc3C(=O)N2C)O1	/	/	i	/	/
CSc1nc2c(c(=O)[nH]1)C(c1cccc(Br)c1)CC(=O)N2 (stereo not drawn)	0%	-2%	i	-9%[9.22 µM]	i
CCOc1cccc(C2C=C(c3ccc4c(c3)OCO4)NC(c3cccc(Br)c3)N2)c1O (stereo not drawn)	/	1%	/	/	/
COc1cc(NC(=S)Nc2ccccn2)cc(OC)c1OC	7%	?	i	?	i
COc1ccc(C(=O)/C=C/Nc2ccc([N+](=O)[O-])cc2C)c(OC)c1	-1%	-8%	i	-16%	i
SMILES	Mito fusion yeast	aSyn yeast inh	FUS suppressor	TDP43 rescue	Abeta yeast res
CC(C)=CCC[C@H](C)C[C@@H]1Cc2[nH][nH]c(=O)c2[C@H](c2ccc(Cl)cc2)O1	/	-3%	i	14%	i
COc1cc(C(=O)OCn2nnc3ccccc3c2=O)cc(OC)c1OC	-8%	2%	i	23%	i
COC(=O)c1ccc(N=Nc2ccccc2)cc1	9%	1%	i	16µM*	i
CC(C)[C@H](N)C(=O)N[C@H](C(=O)N1CCC2CCN(S(=O)(=O)c3ccccc3)CC21)C(C)C (stereo partly drawn)	/	/	i	/	/
COc1ccc(/C=C/C(=O)c2ccc(C)c([N+](=O)[O-])c2)cc1O	11%	-55%	/	22µM*	i
Nc1cc(N2CCCC2)c(Cl)cc1[N+](=O)[O-]	-1%	16%	i	11µM*	i
O=C(COc1ccccc1)Nc1nnc(-c2ccc(Cl)cc2)o1	-6%	14µM*	i	14µM*	?
O=C(c1cccn2c(=O)c3cc(Cl)ccc3nc12)N1CCN(c2ccccc2F)CC1	/	/	i	25%	i
Cc1ccc(S(=O)(=O)NC(=S)NC2CCCCC2)cc1	7%	10%	i	16µM*	i
CC(=O)c1ccc(NCCCN2CCC(C(O)(c3ccccc3)c3ccccc3)CC2)cc1	/	/	i	/	/
O=C(c1ccco1)N(Cc1cccc([N+](=O)[O-])c1)c1ccc(Br)cc1	-8%	12%	i	-21%[0.397 µM]	i
COc1ccc(C2CC(=O)Oc3cc(OC)ccc32)cc1 (stereo not drawn)	/	3%	i	18%	i
COc1ccc(CCn2c(C)cc(C(=O)CCl)c2C)cc1OC	-37%	-7%	i	16µM*	i
O=C(/C=C/c1ccco1)Oc1cc(Br)cc(/C=N/NC(=O)c2ccccc2O)c1	13%	22µM*	i	7%	i
Oc1ccc(Nc2nc(-c3ccc4ccccc4c3)cs2)cc1	22%	/	/	/	/
S=C(NCc1ccco1)N/N=C/c1ccc(Cl)cc1	5%	2%	/	22µM*	i
Cc1cc(/C([O-])=C(/C(=S)Nc2ccccc2)[n+]2ccccc2)c(C)n1-c1ccccc1	-1%	0%	16µM*	6%	i
CC1(C(=O)Nc2nc3ccccc3s2)CC1(Br)Br (stereo not drawn)	12%	8%	i	10µM*	?
Brc1c(-c2ccccc2)nc2n1Cc1ccccc1-2	-5%	?	i	13µM*	i
Cc1ccc2nc(NC(=O)CSc3nccn3-c3ccc(Cl)cc3)sc2c1	/	/	i	0%	i
C#CCNC(=O)C[C@H]1C[C@@]2(C(=O)OC)C(=C[C@H](C(C)C)O[C@@H]2C2CC2)N(CCC2=CCCCC2)C1=O	/	/	i	/	/
CC(C)c1cccc(C2=CC(=O)C[C@H](c3ccc(F)cc3)C2)c1	25%	-10%	i	13%	i
C[C@H](CO)N1C[C@H](C)[C@@H](CN(C)CC2CCCCC2)Oc2c(NC(=O)Cc3ccccc3)cccc2C1=O	/	-2%	i	0%	i
O=S1(=O)CC2c3ccc(F)cc3CN2CN1Cc1ccccc1 (stereo not drawn)	/	/	i	/	/
Cc1cc2ccccc2n1CCNC(=O)c1cccc(Br)c1	/	/	i	?	i
SMILES	Mito fusion yeast	aSyn yeast inh	FUS suppressor	TDP43 rescue	Abeta yeast res
O=C(CCC(=O)c1ccccc1)Nc1ccc(F)c(Cl)c1	/	/	i	15%	i
O=C(c1ccc2c(c1)CCN2S(=O)(=O)c1ccccc1)N1CCN(c2ccc(F)cc2)CC1	3%	14%	18µM*!	?	i
Cc1nnc(SCc2nnc(-c3cccs3)o2)n1Cc1ccccc1	-5%	12%	i	15%	i
Cc1ccc(-n2c(N)c(C(=O)N3CCCCC3)sc2=S)cc1	-1%	-2%	i	11µM*	i
O=C(CCc1nc2ccccc2s1)NCc1ccccc1F	-1%	-1%	i	12%	20µM*
Cc1cccc(-c2nnc(C3CCN(S(=O)(=O)c4cccc(Cl)c4)CC3)o2)c1	/	/	?	16µM*	i
